# Source: PubChem BioAssay
# TEAD-YAP block: TEAD-YAP interaction inhibition, primary screen, TEAD-YAP interaction inhibitor project, luminescence, HEK-TIYL cells; 640,000 tested, 1.4% active; TEAD-Gal4/YAP UAS-luciferase luminescence; inhibition, % at 9.12 µM; in the data active = inhibition above about 32%;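 note: 0% = median of test compound wells and 100% = reference inhibitor wells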
# MITF inh: MITF inhibitors, primary screen, biochemical, AlphaScreen, human; Microphthalmia-associated transcription factor (Homo sapiens), O75030; AlphaScreen MITF homodimerization, bead proximity signal; inhibition, % at 2.6 µM; 650,000 tested, 0.91% active; in the data active = inhibition above about 50%;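 note: 0% = vehicle wells with protein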
# Target sequence (O75030 whole entry, looked up): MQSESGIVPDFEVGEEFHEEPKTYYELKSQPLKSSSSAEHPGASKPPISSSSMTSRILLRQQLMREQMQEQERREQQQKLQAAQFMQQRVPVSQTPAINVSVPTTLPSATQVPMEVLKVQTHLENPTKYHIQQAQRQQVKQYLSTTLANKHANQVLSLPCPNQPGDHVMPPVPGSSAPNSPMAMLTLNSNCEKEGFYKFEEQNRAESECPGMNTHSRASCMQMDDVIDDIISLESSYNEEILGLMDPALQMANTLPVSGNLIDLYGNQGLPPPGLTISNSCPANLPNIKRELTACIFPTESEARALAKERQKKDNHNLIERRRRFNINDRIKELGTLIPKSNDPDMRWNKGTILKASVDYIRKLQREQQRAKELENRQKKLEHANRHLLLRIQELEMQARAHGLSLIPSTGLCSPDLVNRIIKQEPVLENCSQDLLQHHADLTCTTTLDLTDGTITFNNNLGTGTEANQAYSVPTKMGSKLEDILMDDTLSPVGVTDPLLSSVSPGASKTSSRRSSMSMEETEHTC
# GPR151 ag: activators of human GPR151, primary screen, cell-based, PathHunter beta-arrestin, luminescence; activation, % at 11.2 µM; PathHunter beta-arrestin GPR151 cells; G-protein coupled receptor 151 (Homo sapiens), Q8TDV0; 650,000 tested, 1% active; in the data active = activation above about 4.9%;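 note: 0% = median of compound wells and 100% = cells with positive control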
# FBW7 act: FBW7 E3 ligase activators, primary screen, biochemical, AlphaScreen, human; AID 1259310, 2017; normalized activity (activation), % at 26.1 µM; F-box/WD repeat-containing protein 7 (Homo sapiens), Q969H0; 650,000 tested, 0.13% active; AlphaScreen FBW7–phospho-cyclin E peptide binding, activator screen; in the data active = normalized activity above about 1.9%;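 note: purified mutant Fbw7 with reduced substrate affinity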
# Active calls of the source: *; . = no result shown; ! = not active in a repeat. In the library only some 3.4% were active in any assay of this set; here they are far more common.
SMILES,TEAD-YAP block,MITF inh,GPR151 ag,FBW7 act
CC(=O)O[C@@H]1C[C@@]2(C)[C@H](c3ccoc3)C[C@H]3O[C@]32[C@]2(C)C(=O)C(O)=C3C(C)(C)C(=O)C=C[C@]3(C)C12 (stereo partly specified),72*,9,3,0
CCn1nc(/C=C\c2ccccc2)nc2c(=O)n(C)c(=O)nc1-2,40*,4,-6,0
CCC1/C=C/C=C/C[C@H](C)[C@@H](O)[C@](C)(O)C(=O)[C@@H](C)[C@H](O)[C@@H](C)C(=O)[C@H](C)[C@@H](O)[C@H](C)/C=C/C(=O)OC2[C@@H](C)C(CC1)OC1(CC[C@@H](C)C(C[C@H](C)O)O1)[C@@H]2C (stereo partly specified),94*,-1,4,0
CC1=C(O)C(=O)C=C2C1=CC=C1[C@@]2(C)CC[C@@]2(C)[C@@H]3C[C@](C)(C(=O)O)CC[C@]3(C)CC[C@]12C,43*,-13,-1,0
CN1C(=O)[C@]23CC4=CC=C[C@H](O)[C@H]4N2C(=O)[C@@]1(CO)SS3,88*,-4,-2,0
CC[C@@]1(O)C[C@H](O[C@H]2C[C@H](N(C)C)[C@H](O)[C@H](C)O2)c2c(cc3c(c2O)C(=O)c2c(O)cccc2C3=O)[C@H]1C(=O)OC,51*,17,0,0
O=C1C2CCN(CC2)C1Cc1ccc2c(c1)OCO2 (stereo unspecified),1,5,1,0
COc1ccc2c(c1)c(C(=O)N1CCCC1)c(C)n2Cc1ccccc1,27,9,2,0
CCCOc1ccc(/C=C(/C)[N+](=O)[O-])cc1OC,37*,-14,-1,0
CC(C)C1N2CC3(C)CN1CC(C)(C2)C3O (stereo unspecified),3,-6,0,0
CSc1ccc(CN2CCN(C)CC2)cc1,3,21,1,0
COc1ccc(CN2CCN(C(=O)COc3ccccc3)CC2)cc1OC,4,44,0,0
Cc1ccc2nc3c(cc(C#N)c(=O)n3CCc3ccccc3)c(=O)n2c1,0,2,0,0
CN(C)c1ccc(/C=C2/C(=O)NC(=S)N(Cc3ccco3)C2=O)cc1,14,76*,0,-1
O=C1NC(=S)N(Cc2ccco2)C(=O)/C1=C\c1cccs1,-2,82*,2,-1
COc1ccc(O)c(CN2CCN(C)CC2)c1,2,16,-2,0
NNP(=O)(Oc1ccccc1)Oc1ccccc1,1,7,-1,0
CN(C)C(=S)SSC(=S)N(C)C,34*,-12,1,0
COc1cccc(C(=O)Oc2ccc(/C=C/[N+](=O)[O-])cc2OC)c1,-1,13,0,0
CCC1=CC2CN3CCc4c([nH]c5ccccc45)[C@@](C(=O)OC)(C2)C13,-1,5,-2,0
Cc1ccc(-n2c(/C=C\c3ccc(F)c(F)c3)nc3ccccc3c2=O)cc1Cl,-8,-4,-1,0
CSc1ccc(CN2CCN(Cc3ccccc3Cl)CC2)cc1,-5,33,-2,-1
NCCCCCCCc1c[nH]c2ccccc12,2,1,3,0
COc1ccccc1CN1CCN(C(=O)COc2ccccc2)CC1,5,39,-1,0
C[CH2][Hg][S]c1ccccc1C(=O)O,74*,-6,4,0
SMILES,TEAD-YAP block,MITF inh,GPR151 ag,FBW7 act
O=C1C=C2C(=CCOC2O)O1 (stereo unspecified),39*,29,0,0
OC(c1ccc(Cl)s1)(c1ccc(Cl)s1)C1CN2CCC1CC2 (stereo unspecified),-6,-3,0,0
CC(C)(C)OC(=O)C1=C(N)OC2=C(C(=O)CCC2)C12C(=O)Nc1ccc(Br)cc12 (stereo unspecified),1,-2,1,0
COC(=O)C1=C(N)Oc2cc(C)n(C)c(=O)c2C12C(=O)N(Cc1cccc(C)c1)c1ccccc12 (stereo unspecified),-3,4,0,0
O=C(Nc1ccc(Cl)cc1C(=O)c1ccccc1)c1cccs1,-5,0,0,0
CC[C@@]1(O)C[C@H](O[C@H]2C[C@H](N(C)C)[C@H](O)[C@H](C)O2)c2c(cc3c(c2O)C(=O)c2c(O)ccc(O)c2C3=O)[C@H]1C(=O)OC,-9,17,1,0
C[C@@H]1NC(=O)[C@H]2CNCCN2C1=O,2,1,-1,0
COc1ccc2sc(N3CCN(C)CC3)nc2c1,37*,7,-5,0
CCOC(=O)C1C2NC(=S)N(c3ccc(Cl)cc3)C1(C)Oc1ccc(Br)cc12 (stereo unspecified),54*,19,1,0
CCOP(=O)(Cc1cccc(C(=O)O)c1)OCC,-5,-4,4,0
O=C(Nc1ccc(Cl)cc1C(=O)c1ccccc1)c1ccc([N+](=O)[O-])cc1Cl,-3,6,-1,1
Cc1cncc2cccc(N3CCNCC3)c12,38*,14,-1,0
Cn1ncnc2c(=O)n(C)c(=O)nc1-2,99*,10,-7,0
C[n+]1c2ccccc2nc2ccc(NC3CCCCC3N)cc21 (stereo unspecified),77*,20,0,0
CC1=CC(=C2C(=O)NC(=S)NC2=O)C=C(C(F)(F)F)N1Cc1ccccc1,52*,-9,0,0
O=C(Nc1ccc(Br)cc1C(=O)c1ccccc1)c1ccc(Cl)s1,1,0,0,0
CC(C)N(C)CC#CC(O)(c1ccccc1)c1ccccc1,3,-1,0,0
NCCc1cc(O)c(O)cc1O,-9,114*,0,0
COc1ccc2c3c([nH]c2c1)C(C)=NCC3,24,27,0,0
CC(C)=CCC[C@]1(C)C=Cc2c(O)c3c(c(CC=C(C)C)c2O1)O[C@]12C(=CC4C[C@@H]1C(C)(C)O[C@@]2(C/C=C(/C)C(=O)O)C4=O)C3=O,75*,6,1,0
C[C@@H]1O[C@@H](O[C@H]2CC[C@]3(C=O)C4CC[C@]5(C)[C@@H](C6=CC(=O)OC6)CC[C@]5(O)C4CC[C@]3(O)C2)[C@H](O)[C@H](O)[C@H]1O (stereo partly specified),101*,-3,-1,0
C#CCOc1ccccc1/C=C/[N+](=O)[O-],46*,2,-2,0
Cc1ccc(-n2c(/C=C/c3ccco3)nc3ccc(I)cc3c2=O)cc1,4,10,3,0
CC1CN(c2ccc(Cl)cc2[N+](=O)[O-])CCN1 (stereo unspecified),-4,13,0,0
CC1=CC(=O)NP(=O)(Oc2ccc3ccccc3c2)N1 (stereo unspecified),11,-1,0,1.9*
CCOC(=O)C1(C#N)CC2c3ccccc3C1c1ccccc12 (stereo unspecified),7,15,2,2.0*
O=c1c2ccccc2nc(/C=C/c2ccc([N+](=O)[O-])o2)n1-c1cccc(O)c1,34*,3,0,0
COc1ccc(N2CCN(Cc3ccccc3[N+](=O)[O-])CC2)cc1,-11,57*,-1,0
CC(=O)c1ccc(N2CCN(Cc3cccc(O)c3)CC2)cc1,-3,31,0,0
